The source of these data is the supplement of paper PMC11732987, “Enantioselective OTUD7B fragment discovery through chemoproteomics screening and high-throughput optimisation” (Communications Chemistry, 2025).

Chain of UniProt Q8TE49 (Q8TE49 whole entry): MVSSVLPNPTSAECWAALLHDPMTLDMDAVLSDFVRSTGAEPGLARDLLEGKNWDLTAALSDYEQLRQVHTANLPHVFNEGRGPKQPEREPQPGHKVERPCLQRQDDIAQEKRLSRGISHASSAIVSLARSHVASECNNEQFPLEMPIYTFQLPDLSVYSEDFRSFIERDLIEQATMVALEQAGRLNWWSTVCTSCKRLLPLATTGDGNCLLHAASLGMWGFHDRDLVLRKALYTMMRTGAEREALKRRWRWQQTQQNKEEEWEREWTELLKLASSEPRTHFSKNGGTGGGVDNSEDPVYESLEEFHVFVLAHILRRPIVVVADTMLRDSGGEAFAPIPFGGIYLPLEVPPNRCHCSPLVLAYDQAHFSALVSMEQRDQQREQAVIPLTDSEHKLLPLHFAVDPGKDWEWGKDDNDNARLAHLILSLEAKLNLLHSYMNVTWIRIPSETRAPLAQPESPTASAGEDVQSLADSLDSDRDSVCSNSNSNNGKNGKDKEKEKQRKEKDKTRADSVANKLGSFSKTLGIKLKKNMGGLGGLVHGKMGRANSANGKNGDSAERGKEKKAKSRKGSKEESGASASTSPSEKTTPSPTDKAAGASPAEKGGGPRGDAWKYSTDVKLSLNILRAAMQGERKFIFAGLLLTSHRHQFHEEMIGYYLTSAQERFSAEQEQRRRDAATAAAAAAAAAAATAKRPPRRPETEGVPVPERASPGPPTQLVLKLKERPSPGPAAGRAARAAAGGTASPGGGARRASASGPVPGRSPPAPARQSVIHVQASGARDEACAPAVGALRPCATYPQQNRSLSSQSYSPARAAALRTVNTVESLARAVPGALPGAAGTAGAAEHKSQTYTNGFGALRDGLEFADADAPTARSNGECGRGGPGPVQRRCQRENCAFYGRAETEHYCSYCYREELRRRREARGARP
Chain of UniProt Q53GS9 (Q53GS9 whole entry): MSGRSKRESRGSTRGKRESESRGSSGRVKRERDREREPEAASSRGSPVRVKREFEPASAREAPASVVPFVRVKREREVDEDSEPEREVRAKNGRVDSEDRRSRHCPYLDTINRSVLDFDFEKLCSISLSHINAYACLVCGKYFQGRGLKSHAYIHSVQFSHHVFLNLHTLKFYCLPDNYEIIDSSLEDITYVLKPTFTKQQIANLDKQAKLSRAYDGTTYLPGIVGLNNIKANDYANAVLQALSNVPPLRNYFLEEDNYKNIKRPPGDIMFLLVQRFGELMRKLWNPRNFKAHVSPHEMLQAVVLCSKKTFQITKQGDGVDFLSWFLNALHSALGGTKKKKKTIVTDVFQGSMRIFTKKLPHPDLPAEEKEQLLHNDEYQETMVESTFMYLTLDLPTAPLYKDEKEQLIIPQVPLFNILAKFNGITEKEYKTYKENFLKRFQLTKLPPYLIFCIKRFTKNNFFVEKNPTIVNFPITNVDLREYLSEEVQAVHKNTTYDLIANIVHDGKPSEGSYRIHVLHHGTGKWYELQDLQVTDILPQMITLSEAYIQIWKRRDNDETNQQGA
Chain of UniProt Q14694 (Q14694 whole entry): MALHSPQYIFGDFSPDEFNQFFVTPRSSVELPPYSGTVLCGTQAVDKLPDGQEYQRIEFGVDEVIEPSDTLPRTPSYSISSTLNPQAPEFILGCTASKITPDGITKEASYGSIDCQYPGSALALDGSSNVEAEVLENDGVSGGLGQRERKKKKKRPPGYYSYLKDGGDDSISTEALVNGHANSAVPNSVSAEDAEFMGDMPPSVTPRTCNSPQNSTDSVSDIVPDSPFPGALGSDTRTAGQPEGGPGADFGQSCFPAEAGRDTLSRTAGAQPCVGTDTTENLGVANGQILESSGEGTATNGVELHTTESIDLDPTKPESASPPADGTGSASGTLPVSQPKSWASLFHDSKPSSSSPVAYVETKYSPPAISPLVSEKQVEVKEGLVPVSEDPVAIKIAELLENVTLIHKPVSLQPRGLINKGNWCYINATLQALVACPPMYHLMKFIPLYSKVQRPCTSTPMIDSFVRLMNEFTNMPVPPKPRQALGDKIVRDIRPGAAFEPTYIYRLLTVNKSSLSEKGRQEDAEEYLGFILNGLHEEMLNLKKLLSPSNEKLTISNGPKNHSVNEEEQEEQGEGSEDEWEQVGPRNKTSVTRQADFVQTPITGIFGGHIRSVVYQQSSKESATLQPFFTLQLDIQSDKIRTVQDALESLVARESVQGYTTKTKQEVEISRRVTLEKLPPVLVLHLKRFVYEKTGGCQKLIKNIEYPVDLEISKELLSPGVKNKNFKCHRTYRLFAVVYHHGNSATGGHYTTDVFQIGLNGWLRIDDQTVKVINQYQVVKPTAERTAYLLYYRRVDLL
Chain of UniProt O15372 (O15372 whole entry): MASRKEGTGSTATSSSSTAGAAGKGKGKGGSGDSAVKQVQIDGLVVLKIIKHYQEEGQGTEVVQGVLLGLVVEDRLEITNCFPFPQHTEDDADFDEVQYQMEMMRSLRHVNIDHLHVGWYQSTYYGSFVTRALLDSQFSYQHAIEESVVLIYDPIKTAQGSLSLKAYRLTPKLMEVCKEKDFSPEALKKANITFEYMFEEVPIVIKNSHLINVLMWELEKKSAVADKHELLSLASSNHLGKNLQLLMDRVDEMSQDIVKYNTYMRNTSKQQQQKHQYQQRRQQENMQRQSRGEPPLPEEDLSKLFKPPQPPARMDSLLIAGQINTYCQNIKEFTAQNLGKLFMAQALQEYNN
Chain of UniProt P54578 (P54578 whole entry): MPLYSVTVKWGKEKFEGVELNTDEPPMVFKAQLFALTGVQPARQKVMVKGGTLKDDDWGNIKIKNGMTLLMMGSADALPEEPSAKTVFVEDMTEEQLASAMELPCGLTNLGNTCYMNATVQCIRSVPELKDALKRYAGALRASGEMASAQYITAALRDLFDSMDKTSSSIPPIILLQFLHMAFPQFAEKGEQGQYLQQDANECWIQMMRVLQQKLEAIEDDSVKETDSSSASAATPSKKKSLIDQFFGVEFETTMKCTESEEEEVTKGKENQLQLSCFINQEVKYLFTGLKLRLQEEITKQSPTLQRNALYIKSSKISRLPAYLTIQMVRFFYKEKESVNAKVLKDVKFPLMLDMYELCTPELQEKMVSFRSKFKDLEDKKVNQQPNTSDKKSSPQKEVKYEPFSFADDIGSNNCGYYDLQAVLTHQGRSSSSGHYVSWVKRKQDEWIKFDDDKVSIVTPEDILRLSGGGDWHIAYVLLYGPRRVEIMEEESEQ
Chain of UniProt Q70EL1 (Q70EL1 whole entry): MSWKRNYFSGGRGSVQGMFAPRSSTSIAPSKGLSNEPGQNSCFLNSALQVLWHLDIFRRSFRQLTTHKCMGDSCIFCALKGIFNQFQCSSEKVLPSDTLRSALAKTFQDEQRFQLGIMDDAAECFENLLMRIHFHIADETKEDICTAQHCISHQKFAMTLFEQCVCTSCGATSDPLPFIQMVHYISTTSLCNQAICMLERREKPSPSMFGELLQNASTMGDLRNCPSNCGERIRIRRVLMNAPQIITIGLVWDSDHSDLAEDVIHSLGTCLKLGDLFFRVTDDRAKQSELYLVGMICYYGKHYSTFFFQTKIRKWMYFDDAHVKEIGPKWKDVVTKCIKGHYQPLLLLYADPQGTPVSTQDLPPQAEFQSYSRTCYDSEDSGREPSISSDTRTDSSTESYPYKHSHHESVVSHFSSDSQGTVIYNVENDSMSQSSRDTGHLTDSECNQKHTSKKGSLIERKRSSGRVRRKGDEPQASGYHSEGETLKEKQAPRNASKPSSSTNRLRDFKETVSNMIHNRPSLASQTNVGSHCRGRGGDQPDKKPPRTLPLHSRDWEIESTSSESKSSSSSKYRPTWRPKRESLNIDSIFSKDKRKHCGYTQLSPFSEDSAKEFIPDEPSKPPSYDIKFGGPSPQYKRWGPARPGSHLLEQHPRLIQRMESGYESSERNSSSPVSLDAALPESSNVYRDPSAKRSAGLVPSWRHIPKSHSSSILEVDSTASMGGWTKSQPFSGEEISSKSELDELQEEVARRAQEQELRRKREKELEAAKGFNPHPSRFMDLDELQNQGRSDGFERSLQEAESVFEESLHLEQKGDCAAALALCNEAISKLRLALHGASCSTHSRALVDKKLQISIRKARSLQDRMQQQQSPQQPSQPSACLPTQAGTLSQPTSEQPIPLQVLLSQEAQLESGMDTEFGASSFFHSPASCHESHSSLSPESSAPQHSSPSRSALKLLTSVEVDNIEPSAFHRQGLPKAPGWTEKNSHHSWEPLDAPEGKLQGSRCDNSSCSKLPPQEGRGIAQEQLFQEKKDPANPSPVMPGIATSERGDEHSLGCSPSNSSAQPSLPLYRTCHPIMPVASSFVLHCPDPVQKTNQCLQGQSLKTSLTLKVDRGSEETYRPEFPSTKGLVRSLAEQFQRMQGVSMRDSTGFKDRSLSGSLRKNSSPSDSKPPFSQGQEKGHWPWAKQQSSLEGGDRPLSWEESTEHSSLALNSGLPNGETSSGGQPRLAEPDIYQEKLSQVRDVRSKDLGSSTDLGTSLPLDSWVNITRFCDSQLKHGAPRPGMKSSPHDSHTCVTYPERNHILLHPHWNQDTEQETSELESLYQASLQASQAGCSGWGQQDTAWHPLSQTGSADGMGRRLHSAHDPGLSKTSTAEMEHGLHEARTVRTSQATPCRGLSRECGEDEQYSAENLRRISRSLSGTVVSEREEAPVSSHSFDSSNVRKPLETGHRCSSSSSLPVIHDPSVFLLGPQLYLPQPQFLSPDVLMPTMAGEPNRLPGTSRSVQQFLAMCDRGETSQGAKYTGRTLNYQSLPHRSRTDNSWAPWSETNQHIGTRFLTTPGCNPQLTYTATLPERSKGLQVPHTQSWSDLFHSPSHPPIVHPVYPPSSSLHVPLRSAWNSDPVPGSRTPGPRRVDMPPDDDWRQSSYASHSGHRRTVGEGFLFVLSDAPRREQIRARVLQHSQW

Compound in the first test: OC1CN(Cc2sccc12)C(=O)CCl
The test is described as follows: log2 ratio of Biotin-Ahx-Ub-VS probe labelling (compound/DMSO); higher = less target engagement, active = hit call of the paper (q ≤ 0.05, log2 ratio ≤ -1). The settings on record: compound concentration: 50uM; treatment time: 3 h. Here is the method: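 Round 2 competitive ABPP in HEK293T lysate. Purified HTC-D2B compounds were tested at 50 and 200 µM for 3 h, followed by Biotin-Ahx-Ub-VS enrichment and diaPASEF LC-MS/MS. Values are the average log2 ratio (compound/DMSO) from an unpaired t-test (n=3 treated, n=26 DMSO).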
As to USP10 (UniProt Q14694), the “log2 ratio of Biotin-Ahx-Ub-VS probe labelling” value (shortened to “log2 ratio”) is -0.166 (inactive).
Turning to UniProt Q8TE49, the “log2 ratio” value is -1.87 (active).
On the same count and under the same terms, for USP39 (UniProt Q53GS9) the value was -0.0158 (inactive).
Consider USP7 (UniProt Q93009), for which the “log2 ratio” value is -0.155 (inactive).
The same measure, in the same setting: in the case of USP14 (UniProt P54578) it was -0.385 (inactive).
As to EIF3H (UniProt O15372), the “log2 ratio” value is -0.189 (inactive).
On the same count and under the same terms, in the case of USP46 (UniProt P62068) it was -0.289 (inactive); in that of USP54 (UniProt Q70EL1), 0.561 (inactive).

The same test, now with this note: compound concentration: 200uM; treatment time: 3 h.
Regarding USP10 (UniProt Q14694), the “log2 ratio” value was -0.00161 (inactive).
On the same count and under the same terms, in the case of UniProt Q8TE49 it was -2.68 (active).
Same read-out and setting: for USP39 (UniProt Q53GS9) the value was 0.0541 (inactive); for USP7 (UniProt Q93009), -0.426 (inactive).
For USP14 (UniProt P54578), the “log2 ratio” value is -0.604 (inactive).
In the case of EIF3H (UniProt O15372), the “log2 ratio” value was -0.0524 (inactive).
Take USP46 (UniProt P62068): the “log2 ratio” value was -0.565 (inactive).
On the same count and under the same terms, in the case of USP54 (UniProt Q70EL1) it was -0.559 (inactive).
